Assay outcomes as filed in PubChem.
The list is not random: actives were taken first. Their share in the collection is about 12%.
JMJD2A Tudor = blocks the human JMJD2A Tudor domain; Potency, µM (highest dose often 114 µM), inactives show top-dose activity change, negative = inhibition, actives largely listed as inhibitors; 4.4% of 390,000 active; O75164; AID 504339; AlphaScreen JMJD2A-Tudor / H3K4me3 peptide binding; also: % is scaled to controls: 0 for no effect and ±100 for the full control effect; nearly all actives have a fitted effect of over 50% in size
PLK1 PBD inh = inhibitors of human PLK1 polo-box domain binding; P53350; Plk1 PBD binding of FITC phosphopeptide, fluorescence polarization; Potency, µM, inactives show max response, negative = inhibition, hits mostly inhibitors; 2.8% of 360,000 active; AID 720504; also: series mostly up to about 57 µM; % is scaled to controls: 0 for no effect and ±100 for the full control effect; nearly all actives have a fitted effect of over 65% in size
G9a inh = inhibitors of human histone lysine methyltransferase G9a | Potency, µM (doses to about 102 µM), for the others: at the highest dose activity, negative = inhibition, most hits filed as inhibitors | 8.8% of 350,000 active | Q96KQ7 | G9a H3K9 monomethylation, AlphaScreen, 2 h; also: % is scaled to controls: 0 for no effect and ±100 for the full control effect; nearly all actives have a fitted effect of over 75% in size
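AlphaScreen read-out: biotin-H3K9 peptide (500 nM) methylation by 20 nM enzyme with 20 uM SAM, 2 h at room temperature after 15 min compound preincubation; anti-monomethyl H3K9 antibody plus donor/acceptor beads, 10 min dark.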
HP1b binding inh = inhibitors of HP1-beta chromodomain binding to methylated histone tails; P83916; AlphaScreen HP1-beta / biotin-H3K9me3 peptide binding; Potency, µM (series often up to 114 µM), without a hit: at the highest dose activity change, negative = inhibition, usual class: inhibitors; 0.56% of 390,000 active; also: nearly all actives have a fitted effect of over 70% in size
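HP1-beta protein (50 nM final) preincubated 30 min at room temperature with biotinylated H3(1-18)K9me3 peptide (50 nM) in PBS pH 7.4, 0.01% Tween-20, then compound added for 30 min. AlphaScreen streptavidin donor/nickel chelate acceptor beads (10 ug/mL final), 30 min dark, luminescence read.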
BAZ2B inh = inhibitors of human BAZ2B bromodomain. Q9UIF8. AlphaScreen BAZ2B-H3K14Ac peptide displacement. Potency, µM (series often up to 114 µM), inactives show at the top dose activity change, negative = inhibition, most hits filed as inhibitors. 4.4% of 360,000 active. AID 504333; also: % is scaled to controls: 0 for no effect and ±100 for the full control effect; nearly all actives have a fitted effect of over 60% in size
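Multi-concentration screen (max 110 uM) measuring displacement of acetylated histone H3 peptide from BAZ2B by AlphaScreen, using 50 nM protein, 50 nM peptide and 10 ug/mL streptavidin donor plus Ni-chelate acceptor beads.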
Sfp inh = blocks B. subtilis Sfp PPTase activity; Q9F4F7; Biochemical Sfp PPTase activity, qHTS; Potency, µM, for the others: largest response in the series, negative = inhibition, most hits filed as inhibitors; 3.5% of 310,000 active; AID 1490;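 also: the enzyme is Sfp with the accession as filed and its product quenches rhodamine fluorescence; 0% = enzyme reaction without inhibitor and -100% = no enzyme wells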
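After 15 min at room temperature with compound, 15 nM Sfp received 5 uM rhodamine-CoA plus 12.5 uM BHQ-2-ybbR (50 mM Hepes pH 7.6, 10 mM MgCl2). Rate came from the fluorescence difference over 30 min, ex 525/em 598 nm.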
* hit, by the source's call; ? = inconclusive; . = no result shown; [ ] = dose if it differs, or a comment. Calls follow the shape of the dose curve; as a rule, active = well fitted curve in the direction sought with a large enough effect; inconclusive = small, poorly fitted or top-dose-only effect, or another doubt; inactive = no such curve, though single readings can be large; an effect the other way counts as inactive or inconclusive. Potency is read from the fitted curve at half-maximal effect.

SMILES | JMJD2A Tudor | PLK1 PBD inh | G9a inh | HP1b binding inh | BAZ2B inh | Sfp inh
O=C(CCCN1C(=O)/C(=C/c2ccccc2OC(F)F)SC1=S)Nc1cccnc1 | 17.8µM* | 9.1% | . | -22.9% | . | .
Cc1ccc2sc(C)[n+](CCCS(=O)(=O)[O-])c2c1 | 0.7% | -19.2% | ? | 50.6% | 7.3% | 2.82µM*
Cc1[nH]n(-c2ccc(Cl)cc2)c(=O)c1N=Nc1cccnc1 | -17.9% | 1.3% | -43.5% | 16.0% | -36.0% | 7.7%
CCC(c1nnnn1CCc1ccccc1)N1CCN(C(=O)c2ccco2)CC1 (stereo not given) | -18.9% | -4.1% | 50.1µM* | 23.8% | 50.1µM* | 3.6%
CCOc1cc(/C=C(\C#N)C(=O)Nc2ccccc2[N+](=O)[O-])ccc1OCc1cccc2ccccc12 | . | . | -36.9% | . | -11.2% | 13.7%
O=C(CCNC(=O)c1ccccc1Cl)Nc1ccc(S(=O)(=O)N2CCOCC2)cc1 | . | 2.9% | . | . | . | .
CSCCC(NC(=O)c1cc(C)oc1C)C(=O)O (stereo not given) | 6.3% | 0.3% | 31.6µM* | 35.7% | 3.0% | -24.0%
COc1ccc(CNC(=O)[C@H](Cc2ccccc2)NC(=O)C2CCN(C(=O)[C@H](C)N)CC2)cc1 | -2.0% | -1.9% | 1.2%[12.7 µM] | 32.5% | 4.9% | 16.6%
CC12CC(c3ccccc3O1)N(C(=O)c1ccco1)C(=S)N2c1ccccc1 (stereo not given) | -28.4% | -1.9% | 39.8µM* | -1.3% | ? | -7.0%
Cc1[nH]c(=S)c(C#N)c(C)c1C(=O)Nc1ccccc1 | 8.91µM* | ? | 1.26µM* | ? | -3.7% | 44.7µM*
Cc1cccc(CC(=O)N2CC(=O)Nc3ccc(C)cc3C2c2ccc(F)cc2)c1 (stereo not given) | -22.9% | . | 7.3%[59 µM] | 20.0% | -1.3% | .
O=C(CN(C(=O)CNS(=O)(=O)c1ccccc1)c1ccc(F)cc1)NCc1ccco1 | -19.7% | -12.8% | 16.3% | -7.4% | -0.8% | 9.6%
COc1ccc(CNC(=O)C2CCN(C(=O)c3ccc(-n4ccc5ccccc54)s3)CC2)cc1 | -14.6% | . | -3.0%[59 µM] | 6.2% | -2.1% | .
Cc1ccc2nc3ccc(N4CCCC4)nn3c(=O)c2c1 | 3.2% | -12.5% | 9.7%[59 µM] | 44.4% | -0.8% | 27.9%
O=C(CSc1ncccn1)NCc1ccc(F)cc1 | -7.2% | 0.3% | 13.7%[59 µM] | 31.4% | . | 10.3%
CCc1cccc(OCCn2ccnc2)c1 | 11.2µM* | -11.5% | 8.91µM* | ? | 50.1µM* | -5.4%
Cc1cc(SCCC(=O)O)nc2c(C)cccc12 | -15.3% | -12.8% | 79.4µM* | 54.0% | -6.3% | 10.9%
COc1ccc(N=N/C(=C\O)C(=O)c2ccco2)cc1 | -11.3%[11.4 µM] | 26.7µM* | ? | -26.0% | 39.8µM* | -10.3%
Cc1ccc2occ(C3NC(C(=O)O)CS3)c(=O)c2c1 (stereo not given) | 4.5% | 0.0% | 5.01µM* | 43.9% | 50.1µM* | 14.1µM*
Cc1ccc(S(=O)(=O)N(C)CC(=O)N(C)CCOc2ccccc2)cc1 | . | -1.5% | . | . | . | .
COc1ccc(/C=C/C(=O)OCC(=O)NCCC2=CCCCC2)cc1 | 6.8% | 1.4% | -0.6% | 31.7% | 10.4% | -10.9%
CC(C)C[C@@H](NC(=O)C1CCC(CNC(=O)[C@H](Cc2ccccc2)NC(=O)OC(C)(C)C)CC1)C(=O)O (stereo not given in full) | 28.2µM* | 1.6% | ? | 11.3% | 1.9% | 0.9%
Nc1c(C=C2C=CC(=O)C=C2)c(=O)nc2sc(CC(=O)N3CCOCC3)nn12 | -9.0% | -13.4% | . | 15.6% | ? | 4.7%
CCOCCCNCc1cccc(OC)c1 | 3.55µM* | -0.4% | 3.98µM* | -52.1% | ? | -15.1%
CO[C@H]1OC2O[C@@]3(C)CC[C@H]4[C@H](C)CC[C@@H]([C@H]1C)[C@@]24OO3 (stereo not given in full) | . | . | 2.6%[59 µM] | . | . | 21.3%
